Assay outcomes (PubChem BioAssay)
Most compounds without a hit are left out; they make up all but 2.2% or so of the library.
RTF Ca sens act = cardiac RTF calcium sensitization; P19429+P45379; IANBD-labeled TnC RTF fluorescence at EC20 calcium; 0% EC20 calcium, 100% full calcium; activation, % at 7.2 µM; 340,000 tested, 0.24% active;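 active = activation above the mean over all tested compounds plus 3 SD, cut at about 30% in these data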;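 note: rise in fluorescence read as greater calcium sensitivity of cardiac thin filaments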
CRFR2-BP antag = CRF-BP/CRF-R2 complex antagonism; 350,000 tested, 0.59% active; inhibition, % at 11.8 µM; HEK293 CRF-R2/CRF-BP, CRF-induced calcium fluorescence;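 active = inhibition of the ligand-induced calcium signal above about 50% at the single tested concentration, limit read from the data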
Myeloid diff 2 = promotes myeloid progenitor differentiation; ER-HoxA9 myeloid progenitors, lysozyme-GFP differentiation, flow cytometry; AID 624256; calls only at 10 µM; 360,000 tested, 1% active;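 active = normalized GFP-positive differentiation at or above the plate's own cutoff, the solvent-only control mean plus 3 SD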;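 note: cells exposed to compound for four days before flow analysis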
CRFR2-BP ag = CRF-BP/CRF-R2 complex agonism. HEK293 CRF-R2/CRF-BP, calcium dye fluorescence (FLIPR); percent of saturating CRF peptide response. activation, % at 13.2 µM. 350,000 tested, 0.46% active. AID 588473;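 active = activation of at least 50%, plus an integration ratio under a set limit after plate pattern correction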;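 note: plate controls were neutral control wells without compound for no effect and CRF at EC100 for full effect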
Cardiac RTF inh = cardiac RTF calcium desensitization; P19429+P45379; IANBD-labeled cardiac RTF, Ca2+ fluorescence; inhibition, % at 7.15 µM; 340,000 tested, 0.12% active; AID 493244;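 active = inhibition above the mean inhibition of all tested compounds plus 3 SD, cut at about 17% in these data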;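 note: assay run at fixed EC70 calcium of 1.6 mM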
An asterisk follows results filed as active; i = inactive; ? = inconclusive; . = no result shown; + = active, no number.

SMILES	RTF Ca sens act	CRFR2-BP antag	Myeloid diff 2	CRFR2-BP ag	Cardiac RTF inh
CCCc1cc(=O)[nH]c(SCC(=O)c2cc(C)n(C(C)COC)c2C)n1 (stereo not drawn)	0.7	19.1	i	-1.5	-0.9
CC(Oc1ccc(Cl)cc1)C(=O)Nc1ccccc1N1CCOCC1 (stereo not drawn)	6.6	-48.0	i	52.9*	-8.7
COc1ccc(C(=O)OCC(=O)NCCN2C(=O)CSC2=O)cc1	2.6	5.7	i	4.5	1.9
COc1cc(/C=C/C(=O)c2ccc3c(c2)OCO3)cc(Cl)c1O	17.7	-121.8	i	134.7*	-20.6
O=C(c1cc(-c2ccc(O)cc2)on1)N1CCc2ccccc2C1	-3.7	-17.8	i	-0.5	2.9
CN1/C(=C\C(=S)NC(=O)c2ccccc2Cl)C(C)(C)c2ccccc21	9.9	1.7	+	3.0	-4.8
Cc1ccc(S(=O)(=O)Nc2ccc(NC(=O)c3c(F)c(F)c(F)c(F)c3F)cc2)cc1	-0.4	-79.5	i	57.7*	-7.7
Nc1c(C(=O)Nc2nccs2)sc2nc(-c3cccs3)cc(C(F)(F)F)c12	28.9	-42.7	+	68.0*	-31.4
Cc1ccc(NS(=O)(=O)c2cc([N+](=O)[O-])ccc2N/N=C/c2sc(N3CCOCC3)nc2-c2ccccc2)c(C)c1	9.8	21.1	+	18.7	-19.1
O=[N+]([O-])c1ccc(N2CCCC2)cc1NCc1ccccc1	-5.3	18.4	i	-1.4	2.7
CCCS(=O)(=O)N1CCC(C(=O)NCCCN(CC)c2cccc(C)c2)CC1	2.2	-1.1	i	-0.1	-5.7
O=C(O)c1ccccc1CSc1nc2ccccc2n1Cc1ccccc1C(=O)O	0.4	0.3	+	-0.8	-0.4
Cn1c(=O)c(NCCO)c2c3c(cccc31)C(=O)c1ccccc1-2	+	i	i	865.0	i
COc1cc(CNCCN(C)C)c(Br)cc1OC1CCCC1	-0.9	6.2	i	-0.7	-12.4
CCCNC(=O)C1(C)CCN(C(=O)c2cccc(C#N)c2)C1 (stereo not drawn)	.	.	i	.	.
CCC(=O)N1CCCc2cc(S(=O)(=O)N3CCN(c4ccccc4F)CC3)ccc21	-2.3	18.1	+	-0.9	-4.2
O=C(c1cc(-c2cccc(Cl)c2)on1)N1CCc2ccccc2C1	5.0	-2.9	+	0.3	-3.0
CC(=O)Nc1sc(/C(C#N)=C\c2cccc(Cl)c2)nc1-c1ccc(C)cc1	43.0*	-405.2	+	318.6*	-95.9
COC(=O)Cn1c(=O)c2c(nc3n2CC(C)CN3Cc2ccccc2)n(C)c1=O (stereo not drawn)	7.7	-7.9	i	-1.4	-5.3
COc1ccc([C@H]2CC(=O)C=C(c3cc(Br)ccc3OC)C2)cc1	-4.0	-5.7	+	1.6	-9.6
CCCCCCSc1ccc(-c2nc3ccc(Cl)cn3c2NC2CCCCC2)cc1	1.8	-1.1	+	-0.3	3.5
CCCCCCc1cc2cc(C(=O)OCC)c(=O)oc2cc1O	-0.6	-14.9	i	20.7	2.8
COc1ccc(NS(=O)(=O)c2cccc(C(=O)NCc3ccccc3CN3CCCC3)c2)cc1	2.3	-6.8	i	2.5	-0.1
Cc1[nH]c2ccccc2c1/C=N/Nc1ccc([N+](=O)[O-])cc1	12.0	-220.4	+	121.4*	-6.2
COc1cccc(Nc2ncnc3sccc23)c1	-6.5	-2.0	+	-1.3	4.9
SMILES	RTF Ca sens act	CRFR2-BP antag	Myeloid diff 2	CRFR2-BP ag	Cardiac RTF inh
COc1ccccc1CNC(=O)COC(=O)/C=C/c1ccc2c(c1)OCO2	-0.9	8.7	i	-1.7	-5.3
Cc1ccc2[nH]c(C(=O)N/N=C/c3ccccc3C(=O)O)c(-c3ccccc3)c2c1	-5.9	6.0	i	72.2*	-0.2
CC(=O)Oc1c(C)cc(Cl)cc1C(=O)Nc1ccc([N+](=O)[O-])cc1Cl	5.7	29.6	?	83.0*	3.0
C[C@@H]1CN([C@@H](C)CO)C(=O)CCCn2cc(nn2)CO[C@H]1CN(C)C(=O)c1cc(-c2ccccc2)on1	.	7.9	i	-1.1	.
CC(Sc1ccc(S(=O)(=O)N2CCCCC2)cn1)C(N)=O (stereo not drawn)	.	12.4	i	-0.8	.
CCn1c(SCC(=O)Nc2ccccc2F)nnc1-c1ccoc1C	-5.1	-3.9	i	0.8	-9.8
O=C(OCCN1C(=O)c2ccccc2C1=O)c1cccc(OC(F)F)c1	-1.3	99.8*	i	-3.4	-7.3
